Assay [1] is described as follows: qHTS assay for small molecule agonists of the p53 signaling pathway (AID 651631; calls by dose curve; also: nearly all actives have a fitted effect of over 15% in size). Put shortly: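 HCT-116 cells carrying a beta-lactamase reporter under p53 response elements were dosed with compound for 16 h at 37 °C. LiveBLAzer B/G FRET substrate was then added for 2 h at room temperature, and fluorescence intensity was read to detect pathway agonism.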
Assay [2] in a line: qHTS assay for small molecules that induce genotoxicity in human embryonic kidney cells expressing luciferase-tagged ATAD5 (AID 651632). Also: nearly all actives have a fitted effect of over 15% in size. The gist of the method:
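Reporter cells (HEK293T) express luciferase-tagged ATAD5, a protein that accumulates after DNA damage. Treat 16 hr at 37C/5% CO2, add Amplite, wait 30 min at RT, and read luminescence.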
On the technique in general: qHTS replaces the single test concentration by a dilution series.

Assay [3] is described as follows: qHTS assay for small molecule agonists of the p53 signaling pathway - cell viability (AID 651633; calls by dose curve;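 also: p53RE-bla HCT reporter cells with a stable beta-lactamase p53 reporter; series mostly up to about 83 µM; nearly all actives have a fitted effect of over 30% in size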). The gist of the method:
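p53RE-bla cells were treated with compound for 16 hours at 37 C. Cytotoxicity was then measured as CellTiter-Glo luminescence after 30 min at room temperature.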

Assay [4] is described as follows: qHTS assay for small molecule disruptors of the mitochondrial membrane potential (AID 720635). Also: potency is read from the fitted curve at half-maximal effect. Put shortly:
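HepG2 cells exposed to compound 1 hr at 37C, then Mito-MPS dye 30 min. Ratio read of aggregate (540/590 nm) versus monomer (490/535 nm) fluorescence.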

The nature of assay [5]: qHTS assay to test for compound auto fluorescence at 590 nm (red) in HepG2 cells (AID 720674). Put shortly: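 Fluorescence at 590 nm emission following 540 nm excitation was recorded from HepG2 wells one hour after compound transfer, with DMSO-only wells as vehicle and Rose Bengal sodium equivalency as the scale.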
Assay [6] can be described thus: qHTS assay to test for compound auto fluorescence at 535 nm (green) in HepG2 cells (AID 720675).
The nature of assay [7]: qHTS assay to test for compound auto fluorescence at 460 nm (blue) in HEK293 cells (AID 720678). The gist of the method: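 HEK293, 2,000 cells/well, 10% dialyzed FBS; attach 4-5 hr 37C; pin compound or DMSO; o/n 37C/5% CO2; fluorescence 405/460 nm; triamterene-equivalent units.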
Assay [8] can be described thus: qHTS assay to test for compound auto fluorescence at 590 nm (red) in HEK293 cells (AID 720679). The gist of the method:
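Intensity at 540nm excitation and 590nm emission is reported as Rose Bengal sodium-equivalent autofluorescence. Measurements followed overnight exposure (37C, 5% CO2) of HEK293 cells, 2,000 per well, to 23 nL compound.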

A short description of assay [9]: qHTS assay to test for compound auto fluorescence at 535 nm (green) in HEK293 cells (AID 720680).
Assay [10] in a line: qHTS assay to test for compound auto fluorescence at 460 nm (blue) in HEK293 cell free culture (AID 720681). Put shortly:
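Compounds were added to cell-free DMEM with 10% FBS and fluorescence read directly. The blue channel used 405 nm excitation and 460 nm emission, with triamterene as the reference fluorophore.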

The nature of assay [11]: qHTS assay to test for compound auto fluorescence at 535 nm (green) in HEK293 cell free culture (AID 720682). The gist of the method:
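Green-label autofluorescence (485 nm excitation, 535 nm emission) measured on compound added to cell-free culture medium (DMEM, 10% FBS). Output is expressed relative to fluorescein.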

Assay [12] in a line: qHTS assay to test for compound auto fluorescence at 590 nm (red) in HEK293 cell free culture (AID 720683). The gist of the method: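 Cell-free wells of DMEM with 10% FBS received compound, and intrinsic fluorescence was read at excitation/emission 540/590 nm. Values expressed as equivalence to Rose Bengal sodium.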
Assay [13] in a line: qHTS assay to test for compound auto fluorescence at 590 nm (red) in HepG2 cell free culture (AID 720684). Put shortly:
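Compound was pinned into wells holding MEM with 10% FBS and no cells, and red fluorescence was read at Ex/Em 540/590 nm. Signal is expressed as auto fluorescence equivalency relative to Rose Bengal sodium.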

A short description of assay [14]: qHTS assay to test for compound auto fluorescence at 460 nm (blue) in HepG2 cell free culture (AID 720685). Put shortly: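 Compound (23 nL) or DMSO pinned into cell-free MEM with 10% FBS; blue fluorescence read at 405/460 nm excitation/emission, expressed as auto-fluorescence equivalency to triamterene.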
Assay [15] is described as follows: qHTS assay to test for compound auto fluorescence at 535 nm (green) in HepG2 cell free culture (AID 720686).
Assay [16] in a line: qHTS assay to test for compound auto fluorescence at 460 nm (blue) in HepG2 cells (AID 720687). Put shortly: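 HepG2 cells in MEM with 10% FBS, attached overnight at 37 C, were exposed to compound or DMSO for 1 hr at 37 C, 5% CO2. Blue fluorescence was read at 405/460 nm, with triamterene as reference fluorophore.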
The target of assay [17] is Glucocorticoid receptor (Homo sapiens) (UniProt P04150). Briefly: qHTS assay to identify small molecule agonists of the glucocorticoid receptor (GR) signaling pathway (AID 720691; active = well fitted activation curve with a large enough effect in the signal ratio in the repeat runs, not every such curve was filed as active; the % refers to the signal ratio). The gist of the method: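 Reporter read-out: fluorescence intensity following 2 h room-temperature LiveBLAzer B/G FRET substrate loading. Prior step: GR-bla HeLa cells held 4 h, then treated 18 h at 37 C.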

Assay [18] shares this target. Briefly: qHTS assay to identify small molecule antagonists of the glucocorticoid receptor (GR) signaling pathway (AID 720692; active = well fitted inhibition curve with a large enough effect in the signal ratio in the repeat runs, not every such curve was filed as active; the % refers to the signal ratio). Put shortly: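 Dexamethasone (5 nM final) stimulated a stably integrated GRE-beta-lactamase reporter in HeLa cells during 18 h co-incubation with compounds; signal was quantified as fluorescence intensity of B/G FRET substrate after 2 h.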

A short description of assay [19]: qHTS assay for small molecule disruptors of the mitochondrial membrane potential - cell viability (AID 720634; calls by dose curve;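 also: human HepG2 liver cancer cells; series mostly up to about 83 µM; nearly all actives have a fitted effect of over 20% in size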). Put shortly:
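Measuring cytotoxicity alongside mitochondrial potential, the screen quantified ATP by luminescence in HepG2 cells after 1 hr compound incubation and a 30 min room-temperature CellTiter-Glo step.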

Assay [20] can be described thus: qHTS assay for small molecules that induce genotoxicity in human embryonic kidney cells expressing luciferase-tagged ATAD5 - cell viability (AID 651634; calls by dose curve; also: nearly all actives have a fitted effect of over 25% in size). The gist of the method:
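Seeding of 2,000 HEK293T ATAD5-luciferase cells per well preceded pin-tool compound transfer. Plates sat 15.5 hr at 37C under 5% CO2, then fluorescence was read after 30 min with CellTiter-Fluor.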

Results on eight molecules are retold here after PubChem BioAssay (Tox21).

SMILES strings stand for the structures. Records with an inconclusive call do not appear. Active and inactive are the calls of the source. Unless noted, calls follow the shape of the dose curve; as a rule, active = well fitted curve in the direction sought with a large enough effect in the repeat runs; inconclusive = weak or mixed curves; inactive = no such curve, though single readings can be large; an effect the other way counts as inactive or inconclusive.

Sequence of Glucocorticoid receptor (Homo sapiens) (P04150 whole entry, looked up): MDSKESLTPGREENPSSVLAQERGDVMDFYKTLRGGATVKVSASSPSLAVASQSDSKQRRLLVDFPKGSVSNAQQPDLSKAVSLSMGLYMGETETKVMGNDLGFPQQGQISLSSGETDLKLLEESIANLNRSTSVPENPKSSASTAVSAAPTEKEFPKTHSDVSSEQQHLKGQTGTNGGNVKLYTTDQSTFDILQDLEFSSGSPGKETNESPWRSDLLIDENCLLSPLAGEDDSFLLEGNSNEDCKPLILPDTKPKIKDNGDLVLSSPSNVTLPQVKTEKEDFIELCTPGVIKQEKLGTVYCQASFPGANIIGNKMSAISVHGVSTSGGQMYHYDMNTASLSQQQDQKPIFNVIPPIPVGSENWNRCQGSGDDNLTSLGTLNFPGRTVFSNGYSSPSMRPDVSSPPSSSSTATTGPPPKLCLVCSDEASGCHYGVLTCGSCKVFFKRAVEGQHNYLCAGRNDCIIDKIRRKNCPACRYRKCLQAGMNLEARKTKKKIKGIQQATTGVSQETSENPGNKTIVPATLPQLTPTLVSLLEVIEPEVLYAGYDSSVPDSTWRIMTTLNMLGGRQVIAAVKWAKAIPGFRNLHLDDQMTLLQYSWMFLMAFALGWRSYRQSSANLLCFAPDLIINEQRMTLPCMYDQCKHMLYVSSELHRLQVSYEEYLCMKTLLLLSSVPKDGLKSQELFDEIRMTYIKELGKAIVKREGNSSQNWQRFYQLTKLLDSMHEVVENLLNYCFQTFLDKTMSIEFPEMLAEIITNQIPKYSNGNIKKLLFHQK

Regarding `CCCCCCCCCCCCCCCl`, the Potency result in assay [1], in assay [2], in [3], in assay [4], in [17] and in [18] was “inactive” each time. In addition, the outcome in [5], in assay [6], in assay [7], in assay [8], in assay [9] and in assay [10] was inactive. The result in assay [11], in assay [12], in assay [13], in assay [14], in assay [15] and in assay [16] was inactive.

For `CC1(C)CC(=O)CC(C)(C)N1[O]`, the Potency result in assay [1], in assay [2], in assay [3], in [19] and in assay [4] was “inactive” throughout. In addition, the outcome in assay [5], in assay [6], in assay [7], in assay [8], in [9] and in assay [10] was inactive. For the same molecule, the outcome in [11], in assay [12], in assay [13], in assay [14], in assay [15] and in assay [16] was inactive.

Consider `CC(C)CCON=O`, for which the Potency result in [1], in [2], in assay [3], in assay [19], in assay [4] and in [17] was “inactive” in each case. For the same molecule, in assay [18], the Potency result was “inactive”. The result in [5], in assay [6], in assay [7], in [8], in assay [9] and in assay [10] was inactive. Moreover, the call in assay [11], in assay [12], in assay [13], in [14], in assay [15] and in assay [16] was inactive.

For the molecule `OCCSSCCO`, the Potency entry in assay [1], in assay [2], in [3], in assay [20], in assay [19] and in assay [17] was “inactive” throughout. Also, in assay [18], the Potency entry was “inactive”. Moreover, the result in [5], in [7], in assay [8], in [9], in assay [10] and in assay [11] was inactive. The call in assay [13], in [14], in [15] and in assay [16] was inactive.

As for `CCCCC(CC)CO[N+](=O)[O-]` (configuration not stated), the Potency entry in [1], in assay [2], in [3], in assay [4], in assay [17] and in assay [18] was “inactive” in each case. Further, the molecule was called inactive in assay [5], in assay [7], in assay [8], in assay [9], in assay [10] and in [11]. For the same molecule, the call in assay [12], in [13], in [14], in assay [15] and in [16] was inactive.

With `Oc1cccc(Cl)c1`, the Potency entry in assay [1], in assay [2], in assay [3], in [19] and in assay [18] was “inactive” in each case. Moreover, the Potency in assay [4] was 53.8 µM (active). The result in assay [5], in assay [6], in [7], in [8], in assay [9] and in [10] was inactive. The result in [11], in assay [12], in assay [13], in [14], in assay [15] and in assay [16] was inactive.

With `CC(O)CN1CCN(CC(=O)[O-])CCN(CC(=O)[O-])CCN(CC(=O)[O-])CC1.[Gd+3]` (configuration not stated), the Potency result in assay [1], in assay [2], in assay [3], in assay [20], in assay [4] and in [17] was “inactive” throughout. Further, in assay [18], the Potency entry was “inactive”. In addition, the molecule was called inactive in [5], in [6], in [7], in assay [8], in assay [9] and in assay [10]. The molecule was classed as inactive in assay [11], in assay [12], in assay [13], in assay [14], in assay [15] and in assay [16].

For the molecule `O=C1CC[C@@]2(O)[C@H]3Cc4ccc(O)c5c4[C@@]2(CCN3CC2CC2)[C@H]1O5`, the Potency entry in [1], in assay [2], in assay [3], in assay [20], in [17] and in assay [18] was “inactive” each time. Also, the call in assay [5], in [7], in assay [8], in assay [9], in assay [10] and in assay [11] was inactive. Moreover, the outcome in assay [12], in assay [13], in [14], in assay [15] and in assay [16] was inactive.
